Measured values published in PubChem BioAssay.
Several values for one entry are separate records, joined by “and”; a condition that tells them apart may be missing. Equal entries are not always repeated. Activity calls are given as the source filed them. Unless noted, no stated cut-off is given here; in the data, active means inhibition above about 80%; inactive means the rest.

Experiments:
[1] = LFS_MB_P medulloblastoma growth inhibition, cell-based, chromothripsis tumors, cisplatin or BGB combos (AID 1671449); conditions: LFS_MB_P medulloblastoma cells;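 further: cells exposed for 96 hours; 0% = vehicle DMSO and 100% = killing by high DMSO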
[2] = HDN33 neuroblastoma growth inhibition, cell-based, chromothripsis tumors, cisplatin or BGB combos (AID 1671450); conditions: HDN33 neuroblastoma cells, stronger effect = higher value;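 further: cells exposed to compound for four days; 0% = vehicle DMSO and 100% = cell killing by high DMSO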
[3] = ICB984 medulloblastoma cell growth inhibition, synergistic combos for chromothripsis tumors, cisplatin or BGB combos (AID 1671451; call rule not given here;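 further: cells exposed for 96 hours before readout; 0% = vehicle DMSO and 100% = killing by high DMSO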); conditions: ICB984 medulloblastoma cells, drug combinations, stronger effect = higher value
[4] = LFS_MB_1R medulloblastoma cell growth inhibition, synergistic combos for chromothripsis tumors, cisplatin or BGB combos (AID 1671452); conditions: LFS_MB_1R medulloblastoma cells, stronger effect = higher value;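 further: cells exposed for 96 hours before readout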
[5] = HTB85 osteosarcoma cell growth inhibition, synergistic combos for chromothripsis tumors, BGB or cisplatin IC20 combos (AID 1671453); conditions: HTB85 osteosarcoma cells, drug combinations, stronger effect = higher value;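 further: cells exposed for 96 hours before readout; 0% = vehicle DMSO and 100% = high DMSO killing control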
[6] = CRL2098 osteosarcoma cell growth inhibition, synergistic combos for chromothripsis tumors, BGB or cisplatin IC20 combos (AID 1671454); conditions: CRL2098 osteosarcoma cells, drug combinations, stronger effect = higher value;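 further: cells exposed for 96 h before readout; 0% = vehicle DMSO and 100% = killing by high DMSO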
[7] = HD-MB03 medulloblastoma cell growth inhibition, synergistic combos for chromothripsis tumors, BGB or cisplatin IC20 combos (AID 1671455; in the data active means inhibition above about 83%;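 further: 0% = vehicle DMSO and 100% = high DMSO as cytotoxic control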); conditions: HD-MB03 medulloblastoma cells, stronger effect = higher value
[8] = UWB1.289 ovarian carcinoma cell growth inhibition, synergistic combos for chromothripsis tumors, BGB or cisplatin combos (AID 1671456); conditions: UWB1.289 ovarian carcinoma cells, stronger effect = higher value;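 further: cells exposed to compound for four days; 0% = vehicle DMSO and 100% = killing by high DMSO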
[9] = LFS_MB_2R medulloblastoma cell growth inhibition, synergistic combos for chromothripsis tumors, cisplatin combos (AID 1671457); conditions: LFS_MB_2R medulloblastoma cells, stronger effect = higher value;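 further: cells exposed to compound for four days before readout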
[10] = MDA-MB-436 breast carcinoma cell growth inhibition, synergistic combos for chromothripsis tumors, BGB or cisplatin combos (AID 1671458; call rule not given here;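 further: cells exposed for 96 hours; 0% = vehicle DMSO and 100% = killing by high DMSO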); conditions: MDA-MB-436 breast carcinoma growth inhibition, drug combinations, stronger effect = higher value
[11] = UWB1.289_BRCA1 ovarian cancer growth, cell-based, BGB or cisplatin combinations (AID 1671459); conditions: UWB1.289 BRCA1 ovarian carcinoma, drug combinations, stronger effect = higher value
[12] = human astrocyte viability loss, single and combined drugs, cytotoxicity control for chromothriptic childhood tumor combination screen, cell-based, BGB or cisplatin IC20 combos (AID 1671460); conditions: Human astrocytes, drug combinations, stronger effect = higher value;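 further: cells exposed to compounds for 96 hours before viability readout; 0% = vehicle and 100% = killing control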
[13] = growth inhibition of BT084 medulloblastoma cells, cell-based, ICGC_MB145, cisplatin and BGB IC40 combos (AID 1671461); conditions: drug combinations, stronger effect = higher value;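 further: cells exposed to drugs for 96 hours; 0% = vehicle DMSO and 100% = high DMSO full killing control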
[14] = growth inhibition of RCMB18 medulloblastoma cells, cell-based, cisplatin and BGB IC40 combos (AID 1671462); conditions: stronger effect = higher value;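 further: cells exposed to compound for four days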
[15] = growth inhibition of CRL1545 osteosarcoma cells, cell-based, cisplatin and BGB IC20 combos (AID 1671464); conditions: stronger effect = higher value;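 further: cells exposed to compound for 96 hours before readout; 0% = vehicle DMSO and 100% = high DMSO killing control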
[16] = measured here: combination with BGB IC40, at 0.05 µM
[17] = measured here: with BGB IC20 combination, at 0.5 µM
[18] = measured here: with cisplatin IC20 combination, at 0.5 µM
[19] = measured here: combination with cisplatin, at 0.5 µM
[20] = measured here: combination with cisplatin, at 5 µM

Which inhibition ([1]; at 0.5 µM, stronger effect = higher value) does the source give for `CCCCCCCCCC(=O)N[C@@H](Cc1c[nH]c2ccccc12)C(=O)N[C@@H](CC(N)=O)C(=O)N[C@@H](CC(=O)O)C(=O)NC1C(=O)NCC(=O)N[C@@H](CCCN)C(=O)N[C@@H](CC(=O)O)C(=O)N[C@H](C)C(=O)N[C@@H](CC(=O)O)C(=O)NCC(=O)N[C@H](CO)C(=O)N[C@@H](C(C)CC(=O)O)C(=O)N[C@@H](CC(=O)c2ccccc2N)C(=O)OC1C` (stereo partly drawn) here?
Its inhibition is -27.6% (inactive) and -32.6% (inactive).

What about the inhibition ([1]; measured here: combination with BGB IC20, at 0.005 µM) of the same compound?
The inhibition was 1.22% and 8.36%.

And the inhibition ([1]; measured here: combination with BGB IC40, at 0.005 µM)?
Its inhibition is -33.3% and -6.15%.

And the inhibition [1, 16]?
Its inhibition is -27.1% and -21.6%.

What about the inhibition ([1]; measured here: combination with cisplatin, at 0.5 µM, stronger effect = higher value) of the same compound?
The inhibition was -42.5% and -64.3%.

And the inhibition ([1]; measured here: combination with cisplatin, at 5 µM, stronger effect = higher value)?
The inhibition was -23.7% and -0.57%.

And the inhibition ([2]; BGB combo, at 5 µM)?
The inhibition was -9.1% and -17.9%.

And the inhibition ([2]; at 0.5 µM)?
The inhibition was -7.65% (inactive) and -14% (inactive).

And the inhibition ([2]; cisplatin combo, at 5 µM)?
Its inhibition is 17.9% and -21%.

And the inhibition [2, 17]?
The inhibition was -19% and -14.2%.

What about the inhibition [2, 18] of the same compound?
The inhibition was 5.61% and -17.4%.

And the inhibition ([2]; single agent, at 5 µM)?
Its inhibition is 5.14% and 4.37%.

And the inhibition ([3]; BGB IC20 combo, at 0.005 µM)?
The inhibition was -14.8% and 0.272%.

What about the inhibition ([3]; BGB IC40 combo, at 0.005 µM) of the same compound?
The inhibition was -10.2% and -12.9%.

And the inhibition ([3]; BGB IC40 combo, at 0.05 µM)?
The inhibition was -9.03% and -26.8%.

What about the inhibition ([3]; at 0.5 µM) of the same compound?
The inhibition was -38.5% (inactive) and -18.4% (inactive).

And the inhibition ([3]; cisplatin combo, at 0.05 µM)?
The inhibition was -12.1% and -31.4%.

And the inhibition ([3]; cisplatin combo, at 0.5 µM)?
The inhibition was -42.4% and -16.6%.

What about the inhibition ([3]; cisplatin combo, at 5 µM) of the same compound?
The inhibition was -27.4% and -22.6%.

And the inhibition ([3]; measured here: 5 uM single agent, at 5 µM)?
The inhibition was -18.7% and 2.31%.

What about the inhibition ([4]; at 0.5 µM) of the same compound?
Its inhibition is -6.57% (inactive) and -6.58% (inactive).

And the inhibition [4, 16]?
The inhibition was -2.79% and -15.2%.

What about the inhibition [4, 19] of the same compound?
Its inhibition is 7.06% and -22.9%.

What about the inhibition [4, 20] of the same compound?
Its inhibition is -14.1% and 4.93%.

What about the inhibition ([5]; at 0.5 µM) of the same compound?
Its inhibition is -0.19% (inactive) and -22.1% (inactive).

And the inhibition ([5]; measured here: with BGB IC20, at 0.5 µM)?
Its inhibition is 1.21% and -18.4%.

And the inhibition ([5]; measured here: with BGB IC20, at 5 µM)?
The inhibition was 41% and -9.81%.

What about the inhibition ([5]; measured here: with cisplatin IC20, at 0.5 µM) of the same compound?
The inhibition was -11.7% and -35.1%.

And the inhibition ([5]; measured here: with cisplatin IC20, at 5 µM)?
The inhibition was -35% and -23.5%.

And the inhibition ([5]; single agent, at 5 µM)?
The inhibition was -14.9% and -5.13%.

And the inhibition ([6]; at 0.5 µM)?
The inhibition was -34.4% (inactive) and -31.7% (inactive).

What about the inhibition ([6]; measured here: combination with BGB at IC20, at 0.5 µM) of the same compound?
Its inhibition is -39.7% and -27.2%.

What about the inhibition ([6]; measured here: combination with cisplatin at IC20, at 0.5 µM) of the same compound?
Its inhibition is -14% and -62.4%.

And the inhibition ([7]; at 0.5 µM)?
Its inhibition is -9.94% (inactive) and -8.88% (inactive).

What about the inhibition ([7]; measured here: combo with BGB at IC20, at 0.5 µM) of the same compound?
Its inhibition is -6.42% and -16.2%.

What about the inhibition ([7]; measured here: combo with cisplatin at IC20, at 0.5 µM) of the same compound?
The inhibition was -14.7% and -5.25%.

And the inhibition ([8]; at 0.5 µM)?
The inhibition was 10.2% (inactive) and 12.2% (inactive).

What about the inhibition ([8]; measured here: inhibition with BGB combination, at 0.05 µM) of the same compound?
The inhibition was -9.69% and -2.7%.

And the inhibition ([8]; measured here: inhibition with cisplatin combination, at 0.05 µM)?
The inhibition was -15.8% and -25.8%.

And the inhibition ([9]; at 0.5 µM)?
Its inhibition is -23.5% (inactive) and -6.81% (inactive).

And the inhibition [9, 19]?
The inhibition was -31.3% and -1.96%.

What about the inhibition [9, 20] of the same compound?
Its inhibition is -80.2% and 9.2%.

And the inhibition ([10]; at 0.5 µM)?
Its inhibition is -16.9% (inactive) and 1.2% (inactive).

And the inhibition ([10]; measured here: BGB combination, at 0.5 µM)?
The inhibition was -8.45% and 11.2%.

What about the inhibition ([10]; measured here: BGB combination, at 5 µM) of the same compound?
The inhibition was -21.2% and 5.73%.

What about the inhibition ([10]; measured here: cisplatin combination, at 0.5 µM) of the same compound?
The inhibition was -33.4% and -3.35%.

And the inhibition ([10]; measured here: cisplatin combination, at 5 µM)?
The inhibition was -35% and -1.3%.

And the inhibition ([11]; BGB combination, concentration series, at 5 µM)?
Its inhibition is 0.446% and -9.8%.

What about the inhibition ([11]; at 0.5 µM) of the same compound?
Its inhibition is -0.18% (inactive) and -1.59% (inactive).

What about the inhibition ([11]; cisplatin combination, concentration series, at 5 µM) of the same compound?
Its inhibition is 29.6% and 3.48%.

What about the inhibition ([12]; at 0.5 µM) of the same compound?
The inhibition was -6.51% (inactive) and -21.5% (inactive).

And the inhibition ([12]; measured here: combo with BGB IC20, at 0.5 µM)?
The inhibition was -8.41% and -24.6%.

And the inhibition ([12]; measured here: combo with cisplatin IC20, at 0.5 µM)?
Its inhibition is -7.76% and -27.2%.

What about the inhibition ([13]; at 0.5 µM) of the same compound?
The inhibition was -50.8% (inactive) and -0.72% (inactive).

And the inhibition ([13]; cisplatin combination, at 0.5 µM)?
Its inhibition is -32.6% and -11.3%.

What about the inhibition ([13]; cisplatin combination, at 5 µM) of the same compound?
Its inhibition is -30.3% and -7.6%.

What about the inhibition ([13]; measured here: BGB IC40 combination 0.05 uM, at 0.05 µM) of the same compound?
The inhibition was -7.72% and 14.6%.

What about the inhibition ([13]; single agent, at 5 µM) of the same compound?
The inhibition was -22.5% and -17.6%.

And the inhibition ([14]; at 0.5 µM)?
Its inhibition is -14.5% (inactive) and -23% (inactive).

And the inhibition ([14]; cisplatin combo, at 5 µM)?
Its inhibition is -29.9% and -45.9%.

And the inhibition ([14]; measured here: BGB IC40 combination, at 0.05 µM)?
The inhibition was -12.3% and 4.76%.

And the inhibition [14, 19]?
The inhibition was -0.362% and -63.9%.

What about the inhibition ([14]; single agent, at 5 µM) of the same compound?
Its inhibition is -26.6% and -8.51%.

And the inhibition ([15]; at 0.5 µM)?
The inhibition was 12.4% (inactive) and 0.47% (inactive).

And the inhibition [15, 17]?
Its inhibition is 12.1% and 6.43%.

What about the inhibition [15, 18] of the same compound?
Its inhibition is 10.6% and -4.18%.

And the inhibition ([15]; single agent, at 0.05 µM)?
Its inhibition is -15.3% and 8.61%.

What about the inhibition ([15]; single agent, at 5 µM) of the same compound?
The inhibition was 20.8% and -15.6%.
